Screening data deposited in PubChem by National Center for Advancing Translational Sciences (NCATS).
An excerpt weighted towards active compounds, which were near 9.2% of everything screened.
ELG1 repair inh: ELG1-dependent DNA repair inhibition; AID 504467; actives 2.3% (n = 330,000); HEK293T ELG1-luciferase reporter, luminescence, 16 h; DNA damage induced by 5-fluorouridine; Potency, µM (highest dose often 46.1 µM), usual class: inhibitors; also: nearly all actives have a fitted effect of over 55% in size
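Cells (2,000 per well) received 5-fluorouridine plus test compound or DMSO and were incubated 16 hr at 37 °C, 5% CO2. Luciferase activity was read by luminescence 30 min after ONE-Glo addition; signal suppression marked inhibition of damage-induced ELG1 function.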
FLuc modulator: firefly luciferase modulation, counter-screen for miR-21 project; P08659; purified FLuc, Km substrates, luminescence inhibition; Potency, µM (top dose mostly 57.5 µM), usual class: inhibitors; actives 6.9% (n = 360,000); AID 588342; also: nearly all actives have a fitted effect of over 55% in size
Target sequence (P08659 whole entry, looked up): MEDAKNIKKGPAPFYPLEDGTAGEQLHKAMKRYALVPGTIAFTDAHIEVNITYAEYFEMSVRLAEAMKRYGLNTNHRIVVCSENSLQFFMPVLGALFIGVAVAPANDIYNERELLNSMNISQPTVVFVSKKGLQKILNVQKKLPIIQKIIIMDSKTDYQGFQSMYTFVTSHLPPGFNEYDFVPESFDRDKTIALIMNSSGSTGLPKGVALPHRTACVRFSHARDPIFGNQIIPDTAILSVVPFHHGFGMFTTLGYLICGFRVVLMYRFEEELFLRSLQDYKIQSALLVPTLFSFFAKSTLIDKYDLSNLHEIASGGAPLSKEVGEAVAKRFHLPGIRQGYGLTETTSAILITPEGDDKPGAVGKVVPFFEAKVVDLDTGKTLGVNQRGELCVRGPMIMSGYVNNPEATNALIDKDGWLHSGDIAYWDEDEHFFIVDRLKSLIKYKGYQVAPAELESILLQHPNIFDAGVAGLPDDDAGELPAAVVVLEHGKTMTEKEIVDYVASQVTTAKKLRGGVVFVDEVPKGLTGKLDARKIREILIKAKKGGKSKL
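Purified P. pyralis luciferase, 10 nM final, with Km-level 10 uM D-luciferin and 10 uM ATP in 50 mM Tris acetate pH 7.5, 10 mM Mg acetate, 0.01% Tween-20, 0.05% BSA; 6-point qHTS titration about 60 µM downward; luminescence read.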
ELG1 genotox: inducers of genotoxicity in HEK293T ELG1-luciferase cells | HEK293T ELG1-luciferase reporter, luminescence, 16 h | Potency, µM (highest dose often 46 µM), usual class: activators | actives 1.3% (n = 330,000) | AID 504466; also: nearly all actives have a fitted effect of over 60% in size
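Reporter readout depends on ELG1 protein level, which increases with genetic stress. After 16 hr compound exposure at 37 °C, luciferase activity was quantified using ONE-Glo.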
Rab9 prom act: activators of Rab9 promoter. Huh7 Rab9 promoter-luciferase reporter, luminescence, 24 h. Potency, µM (series often up to 9.22 µM), usual class: activators. actives 2.8% (n = 320,000). AID 485297; also: nearly all actives have a fitted effect of over 60% in size
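Steps: seed 1500 Huh7 Rab9-luc cells per well, rest 2 h at 37 °C; add compound in DMSO; incubate 24 h; add luciferase reagent, 10 min ambient; read luminescence.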
NPC1 prom act: activators of NPC1 promoter. Huh7 NPC1 promoter luciferase reporter, 24 h. Potency, µM (top dose mostly 9.22 µM), most hits filed as activators. actives 2.4% (n = 320,000). AID 485313; also: nearly all actives have a fitted effect of over 60% in size
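Luciferase expression driven by the NPC1 promoter was measured in stably transfected Huh7 cells after a 24 h compound incubation, using a luciferase reagent and a luminescence read.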
SMN2 splice up: SMN2 splice variant enhancement; HEK293 SMN2-luciferase splicing reporter, luminescence, 30-36 h; Potency, µM (highest dose often 46.1 µM), actives largely listed as activators; actives 2.8% (n = 210,000); also: nearly all actives have a fitted effect of over 55% in size
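qHTS luciferase splicing reporter: luminescence rises when SMN2 exon 7 is included in transfected HEK293 cells. Compound exposure lasted 30-36 h at 37C, with 4.5 mM final sodium butyrate as control, followed by a ONE-Glo read.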
A number is an active result; - = inactive; ? = inconclusive; . = no result given; [ ] = another dose, or the depositor's remark. Calls follow the shape of the dose curve; as a rule, active = well fitted curve in the direction sought with a large enough effect; inconclusive = small, poorly fitted or top-dose-only effect, or another doubt; inactive = no such curve, though single readings can be large; an effect the other way counts as inactive or inconclusive.

SMILES	ELG1 repair inh	FLuc modulator	ELG1 genotox	Rab9 prom act	NPC1 prom act	SMN2 splice up
Cc1ccc(C(=O)N/N=C\c2cccnc2)s1	?	6.7µM	?	?	-	.
Cc1cccc(N2CCc3c2nc2ccc(Br)cc2c3N)c1	?	8.5µM	-	-	-	-
Cc1ccc(NC(=O)C2CCN(S(=O)(=O)c3ccc4[nH]c5c(c4c3)CCCCC5)CC2)cc1	.	-	.	.	.	.
COC(=O)c1c(N2C(=O)[C@H]3[C@@H](C2=O)[C@]2(C(=O)Nc4c2ccc(C)c4C)N2CCC[C@@H]32)sc(C)c1C	6.51µM	-	-	-	-	-
Fc1ccc(Cc2cn3cc(-c4ccccc4)nc3s2)cc1	.	0.107µM	.	.	.	2µM
CC(C)c1ccc(CN2CCN(C(=O)CSc3nnnn3C3CC3)CC2)cc1	-	-	-	-	-	.
Cn1c2c(c(=O)[nH]c1=O)C(c1ccc(O)cc1)C1=C(N2)c2ccccc2C1=O (stereo unspecified)	?	16.9µM	-	-	-	-
C=CCn1c(O)c(N=NC(=O)c2ccc3c(c2)OCO3)c2ccccc21	?	3µM	-	?	?	-
S=C(c1ccc(-c2ccccc2Cl)o1)N1CCOCC1	?	11µM	13µM	?	?	32µM
CCCC(=O)NC(=S)Nc1sc2c(c1C(N)=O)CCC2	?	4.26µM	-	-	-	?
Cc1ccc(C(=O)c2ccccc2C(=O)OCC(=O)Nc2ccc(SC(F)F)cc2)cc1	?	-	-	-	-	-
CC1(C(=O)OCC(=O)c2c[nH]c3ccccc23)CC1(Cl)Cl (stereo unspecified)	?	6.7µM	?	3.2µM	4µM	?
Cc1ccc(Cn2c(=O)c3c(nc4n3CCN4c3cc(C)cc(C)c3)n(C)c2=O)cc1	.	-	.	.	.	.
CCOc1ccc2oc(C(=O)NCC3CCCO3)c(C)c2c1 (stereo unspecified)	?	15µM	?	2.8µM	?	.
Cc1ccccc1NC(=O)Nc1csc2c1CCCC2	.	?	.	.	.	-
O=C(Cc1ccccc1)NCC(=O)OCC(=O)c1ccc(F)cc1	-	-	-	-	-	.
COc1cccc(NC(=O)C(=O)NCC2CCCN2S(=O)(=O)c2ccccc2)c1 (stereo unspecified)	?	15µM	-	?	-	.
O=C(NC(=S)Nc1nc2c(s1)CCCC2)c1ccc(C(=O)c2ccccc2)cc1	?	-	-	-	-	-
CCn1cnc2cc(NCc3nc4ccccc4n3C)ccc21	?	3.01µM	1.64µM	0.501µM	0.794µM	7.08µM
COc1ccc2oc(C(=O)OCC(=O)NCCc3ccccc3)c(C)c2c1	-	-	-	-	-	.
Cc1ccc(OCC(=O)N2CCCCCCC2)cc1C	?	?	-	?	-	.
O=C(N/N=C/c1cccnc1)C1CC1(c1ccccc1)c1ccccc1 (stereo unspecified)	-	-	-	-	-	-
Cc1ccc(OCC(=O)Nc2ccc(-c3nc4ccccc4o3)cc2)c(C)c1	.	-	.	.	.	?
CCc1ccc(CNC(=O)c2ccc(NC(=O)N3CC(C)Sc4ccccc43)cc2)cc1 (stereo unspecified)	.	-	.	.	.	-
Cc1ccc(-c2noc(CNC(=O)c3ccc(C)c(Cl)c3)n2)cc1	.	-	.	.	.	-
SMILES	ELG1 repair inh	FLuc modulator	ELG1 genotox	Rab9 prom act	NPC1 prom act	SMN2 splice up
CC(C)(C)OC(=O)N/N=C/c1c[nH]c2ccccc12	?	9.5µM	-	-	-	.
NCc1cccc(CNc2ccc([N+](=O)[O-])cc2C(N)=O)c1	-	-	?	3.2µM	?	.
CCN(CC)c1ccc(CNc2ccc3c(c2)ncn3CC)cc1	-	-	-	-	-	.
CCOc1ccc(NC(=O)CN(C)C(=O)c2cc(S(=O)(=O)N(C)C)ccc2N2CCCC2)cc1OCC	-	-	-	-	-	.
CCc1ccc(-c2cn3c(n2)sc2cc(C(=O)NC4CCCCC4)ccc23)cc1	.	-	.	.	.	.
CC(=O)c1ccc(NS(=O)(=O)c2cnc(N)nc2)cc1	.	-	.	.	.	.
CCOc1ccc(N2CC(NC(=O)C3CCCC3)CC2=O)cc1 (stereo unspecified)	.	-	.	.	.	.
CN(C)c1ccc(/C=N/NC(=O)c2ccccc2Cl)cc1	?	17µM	?	-	-	22µM
COc1ccc(N=Cc2c(O)c3ccccc3oc2=O)cc1	?	0.76µM	-	-	-	-
O=C(N/C(=C/c1ccc(Cl)cc1)C(=O)N1CCCC1)c1ccccc1	-	-	-	-	-	.
CC(=O)Oc1ccc(C(=O)Nc2ccccc2C(=O)Nc2ccc(C(=O)O)cc2)cc1	-	2.4µM	-	-	-	.
N/C(=N\OC(=O)N1CCOCC1)c1ccccc1	-	17µM	-	-	-	-
COC(=O)c1ccc(NS(=O)(=O)c2cc3c4c(c2)CCC(=O)N4CCC3)cc1	-	-	-	-	-	.
Cc1cc(C)c(C(=O)N2CCCC(CNC(=O)C3(c4ccc(Cl)cc4)CC3)C2)c(=O)[nH]1 (stereo unspecified)	-	-	-	-	-	.
CCOc1ccc(C2CC(=O)c3c([nH]c(C(=O)OC4CCCCCC4)c3C)C2)cc1 (stereo unspecified)	.	-	.	.	.	-
Fc1ccc(C2=NNC(=NCc3ccccc3)SC2)cc1F	?	?	-	?	?	?
CCOC(=O)C1CCN(c2ccc(-c3cccs3)nn2)CC1	?	0.757µM	?	-	-	.
CCOc1ccccc1N=C1SC(CC(=O)Nc2ccc(OC)cc2OC)C(=O)N1CCC1=CCCCC1 (stereo unspecified)	7.31µM	-	-	-	-	-
Nc1ncccc1OCc1ccc(Br)cc1	?	17µM	-	2.2µM	?	?
CCOc1ccc(-c2nc3c(c(SCC(=O)N4CCCCC4)n2)Cc2cc(C)ccc2O3)cc1	.	-	.	.	.	-
O=C(Nc1cccc(C(F)(F)F)c1)c1c(O)c2ccccc2[nH]c1=O	-	-	-	-	-	.
O=C(Nc1ccc(Cc2ccncc2)cc1)c1ccc(Br)o1	?	?	-	-	-	-
CCOc1cc(N2CCOCC2)c(OCC)cc1NC(=O)[C@H](C)NC(=O)c1ccco1	?	-	-	-	-	.
O=C(Nc1ccc(Cl)cc1)ON=C1CCCC1	?	17µM	?	3.5µM	-	-[1.84 µM]
O=S(=O)(Nc1cccc(-c2ccc(N3CCCCCC3)nn2)c1)c1ccccc1F	?	19µM	?	?	-	.
COc1ccc(NC(=O)N2CCN(S(=O)(=O)c3ccc4c(ccn4C)c3)CC2)c(OC)c1	.	-	.	.	.	.
CC1CCc2c(sc3[nH]c(=S)n(C)c(=O)c23)C1 (stereo unspecified)	?	19µM	-	-	-	.
CCOC(=O)N1CCC(Nc2c(N3CCN(c4cccc(C(F)(F)F)c4)CC3)c(=O)c2=O)CC1	18.4µM	-	-	-	-	-
